This is part of a sample that, as a whole, favours compounds with a hit. Of some 83,000 tested, about 20% had one in any assay.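 Compound tested at a single concentration for 48 hours in 96-well plates; a percent growth value below 10 was scored as active.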 Active and inactive are the calls of the source.
Test system: MDA-MB-468 breast
Test: NCI-60 one-dose screen, 48 h (100 = growth as untreated, 0 = no growth, -100 = all killed)
Conditions: 10 µM unless noted

Row | Compound | growth
1 | C=C1C(=O)O[C@H]2[C@H]1CC/C(CNC(=O)c1cc3ccccc3[nH]1)=C\CC[C@@]1(C)O[C@@H]21 | -61.7% (active)
2 | O=C1Nc2ccccc2SC1c1ccccc1Cl (stereo not drawn) | 29.9% (inactive)
3 | C/C=C(/C)C(=O)O[C@@H]1CC(C)(C)CC2C34OC(=O)[C@@]21CC[C@@]3(C)[C@]1(C)CCC2C(C)(C)C(=O)CC[C@]2(C)C1C[C@@H]4O (stereo partly drawn) | 13.1% (inactive)
